MsrA inhibitor = bovine MsrA enzyme inhibitors, primary screen, biochemical, absorbance, HTS | AID 651718, 2012 | inhibition, % at 15.5 µM | actives 0.75% (n = 360,000) | purified bovine MsrA, absorbance read-out | Methionine sulfoxide reductase A (Bos taurus);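 note: 0% = vehicle wells with enzyme and 100% = reference inhibitor wells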
PLCg1 inh = PLC-gamma1 enzyme inhibitors, primary screen, biochemical, fluorescence, purified enzyme; fluorogenic substrate; inhibition, % at 12.2 µM; actives 0.84% (n = 370,000); in the data active = inhibition above about 9.5%
PLCb3 inh = human PLC-beta3 inhibitors, primary screen, biochemical, fluorescence; 1-phosphatidylinositol 4,5-bisphosphate phosphodiesterase beta-3 (Homo sapiens), Q01970; Purified PLC-beta3, fluorogenic substrate; inhibition, % at 12.2 µM; actives 0.18% (n = 370,000); in the data active = inhibition above about 11%;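 note: 0% = median of compound wells on plate and 100% = full blocker control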
Target sequence (Q01970 whole entry, looked up): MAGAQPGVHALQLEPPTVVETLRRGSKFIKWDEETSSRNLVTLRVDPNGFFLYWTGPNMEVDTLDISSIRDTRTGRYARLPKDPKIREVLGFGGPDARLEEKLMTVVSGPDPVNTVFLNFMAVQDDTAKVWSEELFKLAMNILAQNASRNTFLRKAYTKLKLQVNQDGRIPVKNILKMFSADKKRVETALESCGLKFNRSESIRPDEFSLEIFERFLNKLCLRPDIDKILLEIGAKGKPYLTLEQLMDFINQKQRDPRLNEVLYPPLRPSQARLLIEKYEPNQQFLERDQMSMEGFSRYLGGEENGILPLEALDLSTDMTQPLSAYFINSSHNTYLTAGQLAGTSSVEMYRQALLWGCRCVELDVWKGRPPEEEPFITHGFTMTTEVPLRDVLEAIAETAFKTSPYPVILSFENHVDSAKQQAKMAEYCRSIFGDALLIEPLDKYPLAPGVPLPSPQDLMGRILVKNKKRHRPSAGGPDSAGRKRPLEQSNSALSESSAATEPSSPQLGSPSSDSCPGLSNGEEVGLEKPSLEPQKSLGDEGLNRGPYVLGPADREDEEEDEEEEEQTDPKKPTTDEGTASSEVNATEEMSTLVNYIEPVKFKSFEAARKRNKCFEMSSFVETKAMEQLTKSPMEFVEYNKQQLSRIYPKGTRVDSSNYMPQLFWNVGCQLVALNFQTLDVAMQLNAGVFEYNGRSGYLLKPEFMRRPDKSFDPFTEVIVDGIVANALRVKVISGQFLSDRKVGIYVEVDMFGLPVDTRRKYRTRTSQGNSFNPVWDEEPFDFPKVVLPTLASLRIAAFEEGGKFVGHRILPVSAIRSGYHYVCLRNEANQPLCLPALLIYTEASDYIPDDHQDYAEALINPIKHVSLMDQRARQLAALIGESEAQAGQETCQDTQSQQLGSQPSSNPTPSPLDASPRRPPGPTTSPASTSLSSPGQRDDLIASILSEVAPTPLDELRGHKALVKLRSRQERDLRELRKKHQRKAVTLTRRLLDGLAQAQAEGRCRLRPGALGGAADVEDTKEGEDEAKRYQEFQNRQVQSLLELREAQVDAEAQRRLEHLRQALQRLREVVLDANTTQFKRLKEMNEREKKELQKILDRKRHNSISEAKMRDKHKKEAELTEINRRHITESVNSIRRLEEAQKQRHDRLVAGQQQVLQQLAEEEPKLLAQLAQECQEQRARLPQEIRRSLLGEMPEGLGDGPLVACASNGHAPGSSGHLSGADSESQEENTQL
bovine MsrA act = bovine MsrA enzyme activators, primary screen, biochemical, absorbance, HTS; Methionine sulfoxide reductase A (Bos taurus); purified bovine MsrA, absorbance read-out; activation, % at 10.6 µM; actives 0.3% (n = 360,000); in the data active = activation above about 7.5%;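 note: 0% = vehicle and 100% = reference activator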
MsrA conf = bovine MsrA inhibitors, retest, confirmation, biochemical, absorbance, HTS | inhibition, % at 15.5 µM | AID 651822, 2012 | shares compounds with MsrA inhibitor | purified bovine MsrA, absorbance read-out | actives 41% (n = 2,300);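 note: coupled to thioredoxin reductase with NADPH and selenocystamine and DMSO as substrate; 0% = vehicle only and 100% = full effect of reference inhibitor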
The depositor's hits bear a star; i = inactive; · = no result given. In the library only some 1.9% were active in any assay of this set; here they are far more common. Cut-off read from the data, not from the text of the source, unless noted: active = inhibition above about 4.5%; inactive = the rest.

SMILES | MsrA inhibitor | PLCg1 inh | PLCb3 inh | bovine MsrA act | MsrA conf
COc1ccc(-c2oc3ccc(-c4ccc5c(c4)OCO5)cc3c2C#CC2(O)CCCCC2)cc1 | 5.2* | -105 | -205 | -4 | 3
CN1NC(=O)c2ccccc2NC1=S | 0 | -2 | -2 | · | ·
Cc1ccccc1NC(=O)Nc1nc(C2CCC(=O)N2)cs1 (stereo unspecified) | 0 | 0 | 0 | 0 | ·
NC(=Nc1ccccc1)N(c1ccccc1)c1ccccc1 | 2 | 3 | 3 | -5 | ·
Cc1ccc(Nc2ccc([N+](=O)[O-])nc2[N+](=O)[O-])cc1 | 5.3* | 4 | 4 | -7 | 5.0*
COc1cc2c(cc1NC(=O)CSc1nnc(-c3cccc(Cl)c3)n1-c1ccccc1)oc1ccccc12 | · | -3 | -1 | · | ·
Cc1ccc(OCCCn2c(CO)nc3ccccc32)cc1 | 0 | 2 | 0 | -10 | ·
C=CCN1C(=O)[C@@H](CC(=O)NCCC(C)C)[C@]2(C(=O)OC)CCCCC=C12 | · | 5 | 2 | · | ·
O=C(OCC#CCSc1nnc(-c2cccc3ccccc23)o1)c1cc(F)c(F)c(F)c1 | · | -4 | 0 | · | ·
COC(=O)[C@]12C[C@H](CC(=O)N3CCN(C(=O)C4CC4)CC3)C(=O)N(Cc3ccccc3)C1=C[C@H](C(C)(C)C)O[C@@H]2C | 0 | 0 | -2 | · | ·
Cc1ccc(-n2c(N)c(C#N)c(-c3ccccc3)c(C#N)c2=O)cc1 | 4.9* | -4 | -1 | -5 | 2
CN(C)c1ccc(C(=O)N/N=C/c2ccccn2)cc1 | 7.4* | -8 | -19 | -3 | 4
N#C/C(=C\Nc1ccccc1O)c1nc2ccccc2o1 | 9.7* | -41 | -37 | -12 | 7.7*
Cc1c(C(=O)N2CCOCC2)sc(NC(=O)c2ccc3c(c2)OCO3)c1C#N | 5.0* | -7 | -10 | -5 | 4
CCOC(=O)c1ccc(NC(=O)Cn2c(C)nc3c(sc(=S)n3CC)c2=O)cc1 | 0 | 1 | -1 | -2 | ·
COc1ccc(-c2[nH]ncc2CN2CCCC2c2nonc2C)c(F)c1 (stereo unspecified) | 8.4* | 1 | 4 | 1 | 4
Nc1ccn([C@@H]2O[C@H](C(=O)N[C@H](Cc3ccccc3)C(=O)Nc3ccc4scnc4c3)[C@@H](O)[C@H]2O)c(=O)n1 | 1 | 2 | 0 | · | ·
COc1ccc(C2=NS(=O)(=O)N(C)C(C(=O)N3CCCCC3C)=C2)cc1 (stereo unspecified) | 5.9* | -107 | -124 | -6 | 3
O=C(Nc1ccc2c(c1)OCO2)c1c(Cl)nc2sccn12 | 10* | 0 | 0 | 1 | 3
O=C(Cc1ccc(-c2ccccc2)cc1)NCCN1CCOCC1 | -1 | 3 | 0 | -6 | ·
O=C1c2cccc3c([N+](=O)[O-])ccc(c23)C(=O)N1c1ccccn1 | 9.2* | i | i | -8 | 6.0*
N#Cc1ccc(CSc2nnc(NC(=O)c3ccc(=O)[nH]c3)s2)cc1 | 6.0* | -28 | -42 | -2 | 2
CCCCSc1nc2sc3c(c2c(=O)n1-c1ccccc1)CCN(C)C3 | 5.4* | -23 | -42 | -4 | 2
CC1CC(=O)Nc2ccccc2N1S(=O)(=O)c1ccc(Cl)cc1 (stereo unspecified) | -1 | 0 | -7 | -2 | ·
CCOc1cc(/C=N/NC(=O)c2ccc3c(c2)OCCO3)cc(Br)c1O | 6.0* | -474 | i | -4 | 6.9*
SMILES | MsrA inhibitor | PLCg1 inh | PLCb3 inh | bovine MsrA act | MsrA conf
O=C(O)c1cc(-c2ccc(/C=N/N3C(=O)C4C5C=CC(CC5)C4C3=O)o2)ccc1Cl (stereo unspecified) | 7.4* | 0 | -5 | -4 | 5.8*
CCOc1ccc2nc(NC(=O)C3CCCN(S(=O)(=O)c4cccc5nonc45)C3)sc2c1 (stereo unspecified) | -1 | 0 | 2 | -3 | ·
COc1ccccc1NS(=O)(=O)c1cccc(C(=O)N/N=C/c2cn(-c3ccccc3)nc2-c2ccccc2)c1 | 6.1* | -112 | -127 | -6 | 4
CC(C)CC(N)c1csc(NC(=O)NCCc2ccccc2)n1 (stereo unspecified) | 0 | 6 | 0 | -5 | ·
CCCNC(=O)N[C@@H](CCSC)C(=O)OC | -1 | -2 | 3 | -10 | ·
Cc1cc(C)cc(C(=O)/C=C2\NC(=O)CS2)c1 | 5.3* | -3 | -8 | -15 | 5.3*
COc1ccc(-c2cc3cc(OC)c(OC)cc3c(C)n2)cc1C | 2 | -175 | -244 | -5 | ·
CN(c1nc2nonc2nc1NC1CC1)C1CCOC1 (stereo unspecified) | 5.0* | 2 | 3 | -3 | 2
